Some test systems named below: NCI-H23 lung; NCI-H226 lung; NCI-H322M lung; HOP-62 NSCLC; NCI-H460 lung; NCI-H522 lung; A549/ATCC NSCLC; 786-0 renal; COLO 205 colon; DU-145 prostate; K-562 leukemia; MALME-3M melanoma; MDA-MB-231 breast; RXF 393 renal; SF-268 CNS; SF-295 CNS; SF-539 CNS; UACC-257 melanoma; M14 melanoma; HOP-92 NSCLC.
Common to all, as to assay: NCI-60 one-dose screen, 48 h (100 = growth as untreated, 0 = no growth, -100 = all killed)
Holding throughout (settings): 10 µM unless noted

Each structure is given as a SMILES string. Compounds without any hit were thinned out: in the full panel of roughly 83,000, 20% have a hit.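 The endpoint reported here, percent growth, reads 100 for growth as untreated, 0 for no net growth and -100 for all cells dead.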 A number with no mark means an inactive call. Active and inactive are the calls of the source. Rule for the calls: active = growth percent below 10; inactive = the rest.

Our source for the growth values is PubChem BioAssay (NCI).

With `CN1C(=O)/C(=C\c2c(Cl)cccc2Cl)c2ccccc21`, the growth is 90.7% in the test with NCI-H23 lung; 100% with NCI-H226 lung; 96.5% in the test with NCI-H322M lung; 86.5% with HOP-62 NSCLC; 103% with NCI-H460 lung; 83.3% in the test on NCI-H522 lung. Further, the growth with A549/ATCC NSCLC is 88%; in the test with 786-0 renal, 84.3%; with COLO 205 colon it was 113%; in the test on DU-145 prostate it was 99.6%; with K-562 leukemia, 30.7%; in the test with MALME-3M melanoma, 79%. The growth in the test with MDA-MB-231 breast is 87.2%; with RXF 393 renal it was 85.1%; with SF-268 CNS, 87.2%; with SF-295 CNS, 86.3%; in the test on SF-539 CNS, 87.1%; in the test with UACC-257 melanoma, 87.2%. The growth with M14 melanoma was 75.5%.
In the case of `CC1(C)COB(OCC(C)(C)COB2OCC(C)(C)CO2)OC1`, the growth was 101% with NCI-H23 lung; 100% in the test on NCI-H226 lung; 92.2% in the test with NCI-H322M lung; 108% in the test with HOP-62 NSCLC; 107% with NCI-H460 lung; 106% in the test on NCI-H522 lung. Further, the growth in the test with A549/ATCC NSCLC was 100%; in the test on 786-0 renal, 104%; in the test on COLO 205 colon, 109%; with DU-145 prostate, 103%; with K-562 leukemia, 106%; in the test with MALME-3M melanoma, 93.8%. Also, the growth is 112% with MDA-MB-231 breast; 123% with RXF 393 renal; 100% in the test on SF-268 CNS; 97.4% in the test with SF-295 CNS; 98.3% with SF-539 CNS; 98.6% with UACC-257 melanoma. Moreover, the growth in the test with M14 melanoma was 105%.
For the compound `CCCCCCCCCc1ccc(OCCOCCOCCOCCOCCOCCOCCOCCOCCO)cc1`, the growth in the test with NCI-H23 lung was 7.69% (active); in the test with NCI-H226 lung, 17.3%; with NCI-H322M lung, 57.3%; in the test with HOP-62 NSCLC, 128%; in the test on NCI-H460 lung, 11.2%; in the test with NCI-H522 lung, -9.88% (active). For the same compound, the growth with A549/ATCC NSCLC is 17.3%; in the test on 786-0 renal it was 27.4%; in the test with COLO 205 colon, 109%; with DU-145 prostate, 31.5%; with K-562 leukemia, 10.5%; in the test with MALME-3M melanoma it was -10.2% (active). The growth in the test with MDA-MB-231 breast was -38.1% (active); in the test with RXF 393 renal it was 29%; in the test with SF-268 CNS it was 28.1%; in the test with SF-295 CNS, 0.0887% (active); with SF-539 CNS, 29%; in the test with UACC-257 melanoma it was -25.2% (active). Besides, the growth in the test with M14 melanoma was -11.3% (active).
Consider `C=CCn1c(SCC(=O)Nc2ccc(C(=O)/C=C/c3ccc(Cl)cc3)cc2)nnc1-c1ccc(Br)cc1`, for which the growth is 83.7% in the test with NCI-H23 lung; 80.7% with NCI-H226 lung; 91.8% in the test with NCI-H322M lung; 104% in the test with HOP-62 NSCLC; 83.1% in the test on NCI-H460 lung; 60.3% in the test on NCI-H522 lung. In addition, the growth was 65.4% with A549/ATCC NSCLC; 89% in the test on 786-0 renal; 118% in the test on COLO 205 colon; 75.3% in the test on DU-145 prostate; 61% in the test on K-562 leukemia; 97.6% with MALME-3M melanoma. Moreover, the growth was 81.2% with MDA-MB-231 breast; 74.8% in the test on RXF 393 renal; 73.6% with SF-268 CNS; 96.8% in the test with SF-295 CNS; 90.3% in the test with SF-539 CNS; 92.3% in the test on UACC-257 melanoma. Besides, in the test on M14 melanoma, the growth is 89.7%.
For the compound `COc1ccc(C(=O)/C=C/c2c(C(F)(F)F)nc3ccccn23)cc1OC`, the growth in the test with NCI-H23 lung was 0.445% (active); in the test with NCI-H226 lung, 79.4%; in the test with NCI-H322M lung, 24%; with HOP-62 NSCLC it was 11.1%; with NCI-H460 lung, -33.6% (active); in the test with HOP-92 NSCLC, 5.04% (active). Besides, the growth is 10.8% in the test with NCI-H522 lung; 10.3% in the test on 786-0 renal; 4.16% (active) in the test on DU-145 prostate; 11.4% in the test with K-562 leukemia; 41.5% in the test with MALME-3M melanoma; 26.2% in the test with MDA-MB-231 breast. Besides, the growth with RXF 393 renal is 14.8%; in the test with SF-268 CNS, 5.35% (active); in the test on SF-295 CNS, 0.39% (active); with SF-539 CNS it was -13.3% (active); in the test on UACC-257 melanoma it was 30.5%; in the test on M14 melanoma, 14.8%.
Turning to `O=C1C(=O)N(Cc2ccc(-c3ccccc3)cc2)c2ccc(OC(F)(F)F)cc21`, the growth is 41.4% with NCI-H23 lung; 73.6% with NCI-H226 lung; 102% in the test with NCI-H322M lung; 37.5% with HOP-62 NSCLC; 83.3% in the test with NCI-H460 lung; 31.1% in the test on NCI-H522 lung. The growth is 92.9% in the test on A549/ATCC NSCLC; 41.6% with 786-0 renal; 82.7% in the test with COLO 205 colon; 36.4% in the test on DU-145 prostate; 16.1% with K-562 leukemia; 62.2% with MALME-3M melanoma. Besides, the growth was 44.9% in the test with MDA-MB-231 breast; 76.9% with RXF 393 renal; 49.5% in the test with SF-268 CNS; 41.4% in the test on SF-295 CNS; -8.58% (active) with SF-539 CNS; 72.7% with UACC-257 melanoma. The growth in the test on M14 melanoma is 44.8%.
As for `CCCNc1nc2ccccc2c2c1S(=O)(=O)c1ccc(Cl)cc1C2=O`, the growth is 24.7% in the test with NCI-H23 lung; 34.7% with NCI-H226 lung; 32.7% with NCI-H322M lung; 9.66% (active) in the test with HOP-62 NSCLC; 5.29% (active) in the test on NCI-H460 lung; -81.3% (active) with NCI-H522 lung. Further, the growth in the test with A549/ATCC NSCLC is 19.6%; with 786-0 renal, 13.9%; in the test with COLO 205 colon, -9.19% (active); with DU-145 prostate it was 19.4%; in the test on K-562 leukemia, 8.48% (active); in the test on MALME-3M melanoma, 21.9%. In addition, the growth is -0.717% (active) with MDA-MB-231 breast; 12% in the test on RXF 393 renal; 20.4% in the test on SF-268 CNS; 15.8% with SF-295 CNS; 6.35% (active) in the test with SF-539 CNS; 17.8% in the test with UACC-257 melanoma. The growth with M14 melanoma is 5.71% (active).
In the case of `COc1c(B(O)O)cccc1-c1nc2c(F)cc3[nH]ncc3c2c2c1CCCC2`, the growth with NCI-H23 lung is -11.1% (active); in the test on NCI-H226 lung it was 9.55% (active); in the test with NCI-H322M lung it was 7.84% (active); with HOP-62 NSCLC it was 9.83% (active); in the test on NCI-H460 lung, 4.81% (active); in the test on NCI-H522 lung it was 1.23% (active). Besides, the growth was 12.2% in the test on A549/ATCC NSCLC; 0.342% (active) with 786-0 renal; -20.2% (active) with COLO 205 colon; 7.77% (active) in the test on DU-145 prostate; 11.3% with K-562 leukemia; -15.1% (active) with MALME-3M melanoma. Also, the growth in the test on MDA-MB-231 breast is 12.4%; in the test with RXF 393 renal, -45% (active); in the test on SF-268 CNS, 12.3%; in the test with SF-295 CNS it was 7.58% (active); in the test on SF-539 CNS, -28.3% (active); with UACC-257 melanoma it was 20.3%. In addition, the growth in the test on M14 melanoma was 11.3%.
